# Compound activity (PubChem)
# Compounds with a hit are over-represented: about 17% of the library has one in this group of screens.
# TDP1 cell CPT – DT40-hTDP1 cell growth loss with CPT. 420,000 compounds, 12% hits. Potency, µM (titrated, usually from 46.2 µM), inactives show at the highest dose activity change, negative = growth inhibition, most hits filed as inhibitors. AID 686979. chicken DT40 Tdp1-/-;hTDP1 cells + 20 nM CPT, ATP luminescence, 48 h; further: on the % scale 0 is the no-effect control and ±100 the full control effect; nearly all actives have a fitted effect of over 55% in size
#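 Cell growth measured by CellTiter-Glo luminescence after a minimum 48 h, 37 C compound exposure with 20 nM CPT in Tdp1-knockout DT40 cells stably expressing hTDP1, seeded 400/well; qHTS titration format.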
# TDP1 inh – blocks human tyrosyl-DNA phosphodiesterase 1 | 350,000 compounds, 0.28% hits | recombinant TDP1, AlphaScreen DNA substrate cleavage | AID 485290 | Potency, µM (series often up to 130 µM), inactives show top-dose activity change, negative = inhibition, actives largely listed as inhibitors | Q9NUW8; further: on the % scale 0 is the no-effect control and ±100 the full control effect; nearly all actives have a fitted effect of over 40% in size
#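 Signal: AlphaScreen proximity between streptavidin donor and anti-FITC acceptor beads on intact substrate. Reaction: Tdp1 1 nM, substrate 15 nM final, 5 min RT after 15 min compound preincubation.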
# TDP1 cell noCPT – qHTS for Inhibitors of human tyrosyl-DNA phosphodiesterase 1 (TDP1): qHTS in cells in absence of CPT; DT40 Tdp1-/- hTDP1 cells, no CPT, ATP luminescence, 48 h; 420,000 compounds, 15% hits; Potency, µM (top dose mostly 46.2 µM), inactives show top-dose activity change, negative = growth inhibition, usual class: inhibitors; further: on the % scale 0 is the no-effect control and ±100 the full control effect; nearly all actives have a fitted effect of over 55% in size
#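 Compound effects on proliferation are scored in DT40 Tdp1-/-;hTDP1 cells in the absence of CPT. ATP levels (CellTiter-Glo luminescence) are recorded after a ≥48 hr, 37 °C incubation.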
# ClpP mod – qHTS Assay for Activators of ClpP | purified B. subtilis ClpP, FRET peptide cleavage, 20 min | Potency, µM (top dose mostly 57.5 µM), inactives show top-dose activity change, negative = active | 340,000 compounds, 1.9% hits | AID 651965, 2013; active means well fitted falling curve with a large enough effect; inconclusive means small, poorly fitted or top-dose-only effect; inactive means no such curve, though single readings can be large or run the other way; further: the source files actives as falling curves though it sought activators and does not explain the sign; nearly all actives have a fitted effect of over 65% in size
# Target sequence (P80244 whole entry, looked up): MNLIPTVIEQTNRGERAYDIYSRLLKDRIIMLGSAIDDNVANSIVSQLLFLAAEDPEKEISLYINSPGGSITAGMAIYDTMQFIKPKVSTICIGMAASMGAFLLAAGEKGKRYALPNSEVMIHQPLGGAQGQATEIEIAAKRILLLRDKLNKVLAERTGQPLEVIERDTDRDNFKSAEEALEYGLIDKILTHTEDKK
#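 Purified B. subtilis ClpP, 10 microg/mL final in Tris/HCl pH8 with KCl, BSA, glycerol and Tween-20, cleaved an Abz/nitrotyrosine-quenched decapeptide. Fluorescence (ex 320, em 430) was read at 0 and 20 min at room temperature. Delta was normalized to 5.8 microM ADEP and DMSO/no-enzyme controls.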
# Numbers without * were called inactive; u = inconclusive; x = no result shown; [ ] = remark or other dose. Unless noted, the call rests on the fitted dose curve; in most records, active means well fitted curve in the direction sought with a large enough effect; inconclusive means small, poorly fitted or top-dose-only effect, or another doubt; inactive means no such curve, though single readings can be large; an effect the other way counts as inactive or inconclusive. Potency means the concentration at half of the fitted maximal effect.
SMILES,TDP1 cell CPT,TDP1 inh,TDP1 cell noCPT,ClpP mod
CCc1ccc(NC(=O)CN2C(=O)C3(SCC(=O)N3c3ccccc3)c3ccccc32)cc1 (stereo not drawn),21µM*,0%,u,-2%
CC(C)c1cnc2c(c1SCc1cccc(F)c1)c(=O)n(C)c(=O)n2C,16µM*,3%,23µM*,-3%
Cc1ncc2c(c1CNC(=O)c1ccc3c(c1)OCO3)CCN(C(=O)c1ccc3ccccc3c1)C2,7%[9.04 µM],x,-19%,x
CCOC(=O)c1ccc(NC(=O)CCc2nc3cccnc3n2Cc2cccs2)cc1,u,6%,18µM*,-8%
CC(C)[C@H]1COCCS(=O)(=O)N1Cc1ccccc1-c1ccccc1,u,-2%[56.1 µM],u,1%
COc1ccc(OC)c(CCNC(=O)Cn2sc3nc(C)cc(C)c3c2=O)c1,x,12%,x,x
CCOc1cc2[nH]c(=O)n(CCCC(=O)N3CCN(c4ccc(OC)cc4)CC3)c(=O)c2cc1OCC,u,-2%,21µM*,-9%
Cc1cccc(C(=O)OCC(=O)N2CCCCCC2)c1C,u,-1%,21µM*,x
CCOc1cc(N2CCOCC2)c(OCC)cc1NC(=O)c1ccc(OCc2c(C)noc2C)c(OC)c1,15µM*,5%,10µM*,11µM*
C[C@]12C(=O)N(c3ccc(C(F)(F)F)cc3)C(=O)N1[C@@H]1c3ccccc3OC[C@@H]1[C@H]2c1ccccc1,23µM*,x,u,-3%
Cc1ccccc1N1CCN(C2CCCN(C(=O)c3ccccn3)C2)CC1 (stereo not drawn),-59%,1%,26µM*,-1%
Cc1ccc(-n2c3c(cc(C(=O)O)c2=O)C(=O)CC(C)(C)C3)cc1,-19%,5%,-2%,-4%
COc1ccccc1-c1cc(C(F)(F)F)nc(S(=O)(=O)CCCC(=O)Nc2ccccc2F)n1,2.6µM*,6%,2.6µM*,4%
CN(C)CCN(C(=O)c1cc(Cl)sc1Cl)c1nc2ccc(F)cc2s1,-10%,5%,-20%,-12%
C=CCn1c(SCC(=O)Nc2ccc(F)cc2)nnc1-c1cnccn1,-28%,0%,-10%,-2%
COCCCNC(=O)C[C@H]1C[C@H](C(=O)N2CCOCC2)[C@@]2(C)c3[nH]c4cc(-c5ccco5)ccc4c3CCN2C1=O,u,3%[56.1 µM],u,4%
COc1cccc(Nc2cc(N3CCOCC3)c3nonc3c2[N+](=O)[O-])c1,21µM*,-4%,18µM*,-1%
CC(C)NCC(O)(c1ccc(Cl)cc1)c1ccc(Cl)cc1,u,1%,21µM*,x
Cc1nc(-c2cccc(S(=O)(=O)N3CC(C)OC(C)C3)c2)cs1 (stereo not drawn),u,4%,-21%,0%
Cc1c(C(=O)N2CCC(C)(C(=O)NS(=O)(=O)C3CC3)C2)oc2ccccc12 (stereo not drawn),u,x,0%,-1%
CCC(C(=O)NC1CCCC1)N(C(=O)Cn1nnc(-c2ccc(C)cc2)n1)C1CCCC1 (stereo not drawn),26µM*,x,18µM*,1%
CCc1ccc(-c2nn(CC(=O)Nc3ccccc3)c3c2cnc2ccc(F)cc23)cc1,-27%,2%,-19%,-8%
COc1ccc(CNC(=O)COc2ccc(C(=O)c3ccc(F)cc3)cc2)cc1,2.6µM*,-8%,4.6µM*,-2%
Cc1[nH]n(-c2ccccc2)c(=O)c1N=Nc1cccc(C(=O)O)c1,30%,x,-3%,x
Cc1cccc(NC(=O)c2ccc(C(=O)Nc3cccc(C)c3)nc2)c1,2.6µM*,5%,16µM*,-3%
COc1ccc(CN2CCN(Cc3ccccc3F)CC2)c(OC)c1,-14%,x,u,24%
Cc1cccc(NC(=S)N=Nc2c(O)n(CN3CCOCC3)c3ccccc23)c1C,5.8µM*,8%,5.8µM*,0%
CCN(CC)CCCN(Cc1cc2cc3c(cc2[nH]c1=O)OCO3)C(=S)NC,20%,2%,-1%,x
c1ccc(N=c2nc(-c3ccccc3)n(-c3ccccc3)s2)cc1,6.3µM*,x,5.6µM*,2%
COc1ccc(-c2nc3cc(C)ccn3c2NC(=O)c2cccc(F)c2)cc1,u,3%,u,-1%
